Molecules are shown by their SMILES. The source made the active and inactive calls. The call rests on the fitted dose curve; in most records, active means well fitted curve in the direction sought with a large enough effect; inconclusive means small, poorly fitted or top-dose-only effect, or effect the other way, or another doubt; inactive means no such curve, though single readings can be large or run the other way.

The assay can be described thus: qHTS for Inhibitors of Cell Surface uPA Generation: Validation Assay (AID 493164).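 Further: RAW 264.7 macrophage cells exposed to compound for 18 h.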 The note with it: mouse cells, plasminogen activation; series mostly up to 38.3 µM. The source says: NIH Chemical Genomics Center [NCGC]
NIH Molecular Libraries Probe Centers Network [MLPCN]
Assay Submitter (PI): Thomas Bugge
The overall objective of this project is to perform a quantitative high throughput screen (qHTS) to identify novel compounds that inhibit the generation of cell surface urokinase activity. The urokinase plasminogen activator (uPA) is one of the two primary endogenous systems that mediate plasminogen activation into plasmin. Members of this system, including uPA and its receptor (uPAR), are overexpressed in several malignant tumors. This system plays a major role in adhesion, migration, invasion and metastasis of cancer cells. Small molecule inhibitors of the uPA system will serve as probes to understand the molecular mechanisms of the uPA cascade and better understanding the microenvironmental circumstances that facilitate the activation of plasminogen by uPA, and finally may provide novel candidate agents for anticancer drug therapy.
[…] […] Upon inhibition of the uPA activation cascade, the subsequent cell surface uPA activity-dependent translocation of LF into the cytoplasm is inhibited. ATP-Lite is used to measure intracellular ATP concentrations, which remain increased if LF entry into the cytoplasm is inhibited. This validation assay was performed using a small set of validation compounds.
uPA assay protocol summary:
RAW 264.7 cells were maintained in DMEM medium (Invitrogen, Carlsbad, CA) at 37C under a humidified atmosphere containing 5% CO2 and 95% air. The medium contained 10% FBS, 1 mM sodium pyruvate and 50 U/ml penicillin/streptamycin (Invitrogen, Carlsbad, CA). All compounds were screened as 7-point titration from 2.45 nM to 38.3 uM final concentration. The assay was performed in 1536-well format plate as follows:
1.Dispensing RAW 264.7 cells into 1536-well, white walled tissue culture plates at a density of 4000 cells/well (4 uL).
2.Incubation at 37 C in a 5% CO2 incubator overnight.
3.Serially diluting compounds (1:5 serial dilution; 0.0024 uM to […] final concentration) in 23 nl DMSO.
5.Incubating the compound and reagent-treated plates for 18 hours at 37 C in a 5% CO2 incubator.
6.Adding ATP-Lite (3 ul).
7.Reading plates by ViewLux with an exposure length of 5 seconds.
(qHTS replaces the single test concentration by a dilution series.)
Turning to `C[N+](C)(C)CCO`, the result was inactive.
Turning to `CC(C)N(CCC(=O)c1ccc2ccccc2c1)Cc1ccccc1`, the outcome was inactive.
Then `Clc1ccc2c(c1)N=C(N1CCNCC1)c1ccccc1N2`, with “inactive”; and `COc1cccc2c1[C@@H]1CN(CCCCn3c(=O)[nH]c4c(sc5ncc(-c6ccccc6)nc54)c3=O)C[C@@H]1CO2`, with “inactive”.
Then `O=C1NC(c2cccc([N+](=O)[O-])c2)=CCN1c1ccccc1O`, with “inactive”; and `NC(N)=NCCCCN=C(N)N`, with “inactive”.
Then `CN(C)c1cc2c(Nc3ccc4c(cnn4Cc4ccccc4)c3)ncnc2cn1`, with “inactive”; and `COc1ccccc1N1CCN(CCN2C(=O)CC3(CCCC3)CC2=O)CC1`, with “inactive”; and `Cc1nn(-c2ccccc2)c(C)c1/C=N/N1CCN(Cc2ccccc2)CC1`, with “inactive”.
Regarding `Cn1cnc2c(NCc3ccccc3)nc(NCCO)nc21`, the outcome was inactive.
Then `O=[N+]([O-])c1ccc(-c2nc(-c3ccc(F)cc3)c(-c3ccncc3)[nH]2)cc1`, with “inactive”; and `Nc1ncnc2n[nH]c(Nc3ccc(F)cc3)c12`, with “inactive”; and `Brc1ccc([C@H]2CN3CCSC3=N2)cc1`, with “inactive”.
Then `COC(=O)C1=CO[C@@H](O)[C@@H]2C(CO)=CC[C@H]12`, with “inactive”.
On to `O=C1NC(=O)/C(=C/c2ccc3c(c2)OC(F)(F)O3)S1`, for which the result was inactive.
With `N[C@@H](Cn1ccc(=O)c(O)c1)C(=O)O`, the compound was classed as inactive.
Then `CCN(CC)CCNC(=O)c1ccc(NS(C)(=O)=O)cc1`, with “inactive”.

For the origin of these results see PubChem BioAssay (NCATS).
